Calls of active or inactive are those of the source. Rule for the calls: active = hit-call score of the fitted dose curve at least 0.9, where 1 is the maximum; inactive = score below 0.9.
Columns and labels:
Details in all cases: mRNA level, 48 h; actives raise or lower the signal
MYC, MYC (gene 4609) = assay: LTEA_HepaRG_MYC: Life Technologies and Expression Analysis (LTEA) Assay for MYC using HepaRG (AID 2283518)
Method in brief: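 HepaRG, ~100,000 cells/well, collagen I; 48 h plating; serum-free induction medium; 48 h dosing, duplicate, 100 uM top, half-log, 0.5% DMSO; total RNA → qRT-PCR MYC; gain/loss fit vs DMSO.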

[1] = read-out: matrix metalloproteinase-3 (MMP3), MMP3 (gene 4314); assay: LTEA_HepaRG_MMP3: Life Technologies and Expression Analysis (LTEA) Assay for matrix metalloproteinase-3 (MMP3) using HepaRG (AID 2283519)
Method in brief: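 Human liver HepaRG cultures received chemicals (top concentration 100 uM, 0.5% DMSO) for 48 h in duplicate. MMP3 mRNA induction or loss was then assessed via TaqMan qRT-PCR with housekeeping-gene normalisation.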

[2] = read-out: Paternally Expressed 10 (PEG10), PEG10 (gene 23089); assay: LTEA_HepaRG_PEG10: Life Technologies and Expression Analysis (LTEA) Assay for Paternally Expressed 10 (PEG10) using HepaRG (AID 2283520)
Method in brief: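 Human HepaRG cultures are dosed for 48 h across an eight-point half-log series starting at 100 uM, with 0.5% DMSO as vehicle and baseline. Gain or loss of PEG10 transcript is measured by qRT-PCR and fitted in both directions.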

[3] = read-out: Protein phosphatase 2A (PPP2R4), PTPA (gene 5524); assay: LTEA_HepaRG_PPP2R4: Life Technologies and Expression Analysis (LTEA) Assay for Protein phosphatase 2A (PPP2R4) using HepaRG (AID 2283522)
Method in brief: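 Cells were plated, cultured 48 h, switched to serum-free induction medium, then dosed for 48 h (8 points, max 100 uM, 0.5% DMSO). RNA was isolated and PPP2R4 expression measured by TaqMan qRT-PCR.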

[4] = read-out: Phosphatase and tensin (PTEN), PTEN (gene 5728); assay: LTEA_HepaRG_PTEN: Life Technologies and Expression Analysis (LTEA) Assay for Phosphatase and tensin (PTEN) using HepaRG (AID 2283523)
Method in brief: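 Expression of PTEN is quantified in the human liver line HepaRG following two days of dosing (top concentration 100 uM, half-log dilutions, 0.5% DMSO). Values derive from bidirectional curve fitting relative to DMSO controls.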

[5] = read-out: solute carrier (SLC22A1), SLC22A1 (gene 6580); assay: LTEA_HepaRG_SLC22A1: Life Technologies and Expression Analysis (LTEA) Assay for solute carrier (SLC22A1) using HepaRG (AID 2283524)
Method in brief: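 Transcript induction or suppression of SLC22A1 in human HepaRG cultures is scored after 48 h chemical treatment, with DMSO (0.5%) as baseline for bidirectional fitting. Concentrations span eight half-log points topping at 100 uM.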

[6] = read-out: Pyruvate Dehydrogenase Kinase 4 (PDK4), PDK4 (gene 5166); assay: LTEA_HepaRG_PDK4: Life Technologies and Expression Analysis (LTEA) Assay for Pyruvate Dehydrogenase Kinase 4 (PDK4) using HepaRG (AID 2283525)
Method in brief: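 Eight-point, half-log concentration series (max 100 uM, 0.5% DMSO) applied to differentiated HepaRG cells for 48 h in duplicate. Endpoint: PDK4 mRNA induction or repression by qRT-PCR against DMSO baseline.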

[7] = read-out: NAD(P)H dehydrogenase [quinone] 1 (NQO1), NQO1 (gene 1728); assay: LTEA_HepaRG_NQO1: Life Technologies and Expression Analysis (LTEA) Assay for NAD(P)H dehydrogenase [quinone] 1 (NQO1) using HepaRG (AID 2283526)
Method in brief: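 Transcript induction or suppression is quantified by qRT-PCR in human HepaRG liver cells dosed for 48 hours. Eight half-log concentrations topping at 100 uM are used, with 0.5% DMSO as vehicle and baseline.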

[8] = read-out: Nuclear factor erythroid 2-related factor 2 (Homo sapiens) (UniProt Q16236); assay: LTEA_HepaRG_NFE2L2: Life Technologies and Expression Analysis (LTEA) Assay for Nuclear factor erythroid 2-related factor 2 (NFE2L2) Transcription Factor using HepaRG (AID 2283527)
Method in brief: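 Human liver HepaRG line treated in duplicate for 48 h with an eight-point series topping at 100 uM. Gene expression of NFE2L2 by qRT-PCR, bidirectionally fitted against the vehicle control.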

[9] = read-out: succinate dehydrogenase complex iron sulfur subunit B (SDHB), SDHB (gene 6390); assay: LTEA_HepaRG_SDHB: Life Technologies and Expression Analysis (LTEA) Assay for succinate dehydrogenase complex iron sulfur subunit B (SDHB) using HepaRG (AID 2283528)
Method in brief: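 SDHB transcript level read by TaqMan qRT-PCR, housekeeping-normalised (ACTB, GAPDH, POLR2A), after 48 h chemical treatment of plated HepaRG cells; eight concentrations top 100 uM, half-log steps, 0.5% DMSO, duplicates; fitted both directions against DMSO.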

[10] = read-out: Signal transducer and activator of transcription 3 (Homo sapiens) (UniProt P40763); assay: LTEA_HepaRG_STAT3: Life Technologies and Expression Analysis (LTEA) Assay for Signal transducer and activator of transcription (STAT3) using HepaRG (AID 2283529)
Method in brief: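 In this transcriptional endpoint, HepaRG cultures receive test chemicals at up to 100 uM for 48 h, tested in duplicate. STAT3 mRNA is normalized to ACTB, GAPDH and POLR2A.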

[11] = read-out: solute carrier (SLCO1B1), SLCO1B1 (gene 10599); assay: LTEA_HepaRG_SLCO1B1: Life Technologies and Expression Analysis (LTEA) Assay for solute carrier (SLCO1B1) using HepaRG (AID 2283530)
Method in brief: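 HepaRG, serum-free induction medium, 48 h dosing, 8-pt half-log from 100 uM, 0.5% DMSO vehicle, duplicates. Readout: SLCO1B1 mRNA, qRT-PCR, ACTB/GAPDH/POLR2A normalization; up or down fit vs DMSO.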

[12] = read-out: sulfotransferase 2A1 (SULT2A1), SULT2A1 (gene 6822); assay: LTEA_HepaRG_SULT2A1: Life Technologies and Expression Analysis (LTEA) Assay for sulfotransferase 2A1 (SULT2A1) using HepaRG (AID 2283531)
Method in brief: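 Transcript levels of SULT2A1, quantified by qRT-PCR and normalized to three housekeeping genes, serve as the readout. Human HepaRG cultures receive test chemicals for 48 h at up to 100 uM in half-log steps, with 0.5% DMSO vehicle.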

[13] = read-out: Transforming Growth Factor (TGFA), TGFA (gene 7039); assay: LTEA_HepaRG_TGFA: Life Technologies and Expression Analysis (LTEA) Assay for Transforming Growth Factor (TGFA) using HepaRG (AID 2283532)
Method in brief: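 Gene expression of TGFA was quantified by qRT-PCR after human HepaRG cells were treated for 48 h with test chemicals (eight concentrations, highest 100 uM, 0.5% DMSO). Activity in either direction was fitted relative to DMSO.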

[14] = read-out: Transforming Growth Factor (TGFB1), TGFB1 (gene 7040); assay: LTEA_HepaRG_TGFB1: Life Technologies and Expression Analysis (LTEA) Assay for Transforming Growth Factor (TGFB1) Transporter using HepaRG (AID 2283533)
Method in brief: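 HepaRG, 48 h post-plating, switched to serum-free induction medium; chemicals 100 uM top, half-log, 8 pts, 0.5% DMSO, dup; 48 h exposure; RNA → Fluidigm TaqMan qRT-PCR; norm ACTB/GAPDH/POLR2A; bidirectional fit vs DMSO.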

TIMP1, TIMP1 (gene 7076) = assay: LTEA_HepaRG_TIMP1: Life Technologies and Expression Analysis (LTEA) Assay for TIMP1 using HepaRG (AID 2283534);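 note: TaqMan qRT-PCR signal normalized to ACTB GAPDH and POLR2A housekeeping genes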
Method in brief: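 Readout is TIMP1 mRNA level measured by qRT-PCR and normalized to three housekeeping genes. Human HepaRG cells were treated for 48 h in duplicate at eight concentrations up to 100 uM (0.5% DMSO); gain or loss fitted against DMSO.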

[15] = read-out: Tumor necrosis factor receptor 1 (TNFRSF1A), TNFRSF1A (gene 7132); assay: LTEA_HepaRG_TNFRSF1A: Life Technologies and Expression Analysis (LTEA) Assay for Tumor necrosis factor receptor 1 (TNFRSF1A) using HepaRG (AID 2283535)
Method in brief: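 Read-out is TNFRSF1A transcript level by TaqMan qRT-PCR, normalized to three housekeeping genes, scored as gain or loss of signal versus 0.5% DMSO. Human HepaRG cells received test chemicals for 48 h at up to 100 uM (half-log series).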

[16] = read-out: Thyroid Hormone Responsive (THRSP), THRSP (gene 7069); assay: LTEA_HepaRG_THRSP: Life Technologies and Expression Analysis (LTEA) Assay for Thyroid Hormone Responsive (THRSP) using HepaRG (AID 2283536)
Method in brief: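 Cell model: human HepaRG, approx. 100,000 cells/well, 0.5% DMSO vehicle. Exposure lasts 48 h; phenobarbital 1 mM serves as induction positive control. Gene expression is measured by qRT-PCR against three endogenous control genes.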

[17] = read-out: Cellular tumor antigen p53 (Homo sapiens) (UniProt P04637); assay: LTEA_HepaRG_TP53: Life Technologies and Expression Analysis (LTEA) Assay for Tumor Protein P53 (TP53) using HepaRG (AID 2283537)
Method in brief: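 TP53 transcript measured by qRT-PCR, normalized to three housekeeping genes, after 48 h treatment of human HepaRG cultures with chemicals from 100 uM downward in half-log steps (0.5% DMSO vehicle, serum-free induction medium). Up- or down-regulation fitted against DMSO.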

[18] = read-out: UDP glucuronosyltransferase (UGT1A1), UGT1A1 (gene 54658); assay: LTEA_HepaRG_UGT1A1: Life Technologies and Expression Analysis (LTEA) Assay for UDP glucuronosyltransferase (UGT1A1) using HepaRG (AID 2283538)
Method in brief: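 Cells are plated, cultured 48 h, switched to serum-free induction medium, then dosed 48 h at eight concentrations (max 100 uM, 0.5% DMSO). RNA is isolated and UGT1A1 expression measured by qRT-PCR; changes versus DMSO are fitted in both directions.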

Measured: outcome

Cellular tumor antigen p53 (Homo sapiens), sequence (P04637 whole entry, looked up): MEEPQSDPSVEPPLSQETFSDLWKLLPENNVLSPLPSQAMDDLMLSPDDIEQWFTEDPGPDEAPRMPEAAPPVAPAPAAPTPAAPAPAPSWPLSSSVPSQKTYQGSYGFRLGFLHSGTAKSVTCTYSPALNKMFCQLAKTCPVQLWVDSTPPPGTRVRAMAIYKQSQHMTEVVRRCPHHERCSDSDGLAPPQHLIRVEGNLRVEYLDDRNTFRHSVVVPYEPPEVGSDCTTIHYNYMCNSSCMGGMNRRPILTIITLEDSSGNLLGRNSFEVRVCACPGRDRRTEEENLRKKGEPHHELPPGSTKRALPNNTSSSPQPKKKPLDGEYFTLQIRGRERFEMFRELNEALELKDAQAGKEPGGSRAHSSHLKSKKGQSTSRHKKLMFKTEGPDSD
Signal transducer and activator of transcription 3 (Homo sapiens), sequence (P40763 whole entry, looked up): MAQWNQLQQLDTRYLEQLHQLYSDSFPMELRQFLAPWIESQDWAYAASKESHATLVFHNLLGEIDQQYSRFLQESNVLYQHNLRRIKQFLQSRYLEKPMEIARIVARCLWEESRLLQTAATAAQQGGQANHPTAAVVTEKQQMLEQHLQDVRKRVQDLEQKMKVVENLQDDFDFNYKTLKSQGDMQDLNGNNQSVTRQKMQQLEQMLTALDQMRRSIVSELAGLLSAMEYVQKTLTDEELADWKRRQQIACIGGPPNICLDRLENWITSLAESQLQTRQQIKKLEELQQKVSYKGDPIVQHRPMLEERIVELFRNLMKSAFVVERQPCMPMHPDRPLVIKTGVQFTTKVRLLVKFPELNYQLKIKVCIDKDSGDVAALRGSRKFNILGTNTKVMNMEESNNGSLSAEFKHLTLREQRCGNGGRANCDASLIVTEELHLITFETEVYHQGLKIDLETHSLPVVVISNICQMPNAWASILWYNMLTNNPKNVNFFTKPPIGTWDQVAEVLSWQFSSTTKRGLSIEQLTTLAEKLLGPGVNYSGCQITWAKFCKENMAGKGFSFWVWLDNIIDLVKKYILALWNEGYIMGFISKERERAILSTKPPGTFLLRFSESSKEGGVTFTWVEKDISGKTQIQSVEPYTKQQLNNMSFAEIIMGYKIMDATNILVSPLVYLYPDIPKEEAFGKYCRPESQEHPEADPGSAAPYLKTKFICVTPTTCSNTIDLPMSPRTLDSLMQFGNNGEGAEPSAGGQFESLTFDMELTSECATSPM
Nuclear factor erythroid 2-related factor 2 (Homo sapiens), sequence (Q16236 whole entry, looked up): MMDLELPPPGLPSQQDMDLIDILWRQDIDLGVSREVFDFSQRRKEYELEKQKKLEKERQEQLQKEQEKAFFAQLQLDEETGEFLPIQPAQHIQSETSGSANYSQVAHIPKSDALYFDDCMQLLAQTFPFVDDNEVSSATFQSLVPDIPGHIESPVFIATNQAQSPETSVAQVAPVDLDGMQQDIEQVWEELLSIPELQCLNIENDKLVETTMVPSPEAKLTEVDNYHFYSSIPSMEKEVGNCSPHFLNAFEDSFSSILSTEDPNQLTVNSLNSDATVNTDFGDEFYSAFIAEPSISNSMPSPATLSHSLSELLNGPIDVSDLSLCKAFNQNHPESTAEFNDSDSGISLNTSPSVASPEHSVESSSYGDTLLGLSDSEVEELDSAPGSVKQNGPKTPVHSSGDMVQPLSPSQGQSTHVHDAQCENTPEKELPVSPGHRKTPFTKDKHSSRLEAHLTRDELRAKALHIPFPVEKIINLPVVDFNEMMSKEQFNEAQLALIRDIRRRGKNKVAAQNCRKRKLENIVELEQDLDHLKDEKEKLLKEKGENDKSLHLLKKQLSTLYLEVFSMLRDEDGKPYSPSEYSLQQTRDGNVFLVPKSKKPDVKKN

O=C(CCl)c1ccccc1
inactive: all assays above

N#CCCCCC#N
inactive: all assays above

O=[N+]([O-])c1ccc(Cl)cc1
inactive: all assays above
